Compound activity: PubChem, several laboratories
Most compounds without a hit are left out; they make up all but 3.7% or so of the library.
Autofluor counter: flagged as autofluorescent in microsphere protease counterscreen. hit rate 3.1% among 360,000. compound autofluorescence counterscreen, microsphere flow cytometry; active compounds read high. fluorescence intensity (no concentration beside the values); in the data active = fluorescence intensity above about 16000; inconclusive = no clear call, values can overlap the other calls
BoNT F protease: blocks Botulinum neurotoxin F light chain protease; Multiplex microsphere protease cleavage assay, flow cytometry; inhibition, % at 10 µM; hit rate 0.22% among 360,000; AID 588497; in the data active = inhibition above about 35%, passing the limit was not always enough; inconclusive = no clear call, values can overlap the other calls; note: plate controls were buffer without enzyme for full effect and enzyme alone for no effect
MazF activator: MazEF (E. coli) toxin RNase activation. FAM/BHQ RNA-DNA oligo cleavage fluorescence, 5 h. AID 504720. activation, % at 20 µM. hit rate 0.32% among 350,000; in the data active = activation above about 50%
Target sequence (P0AE70 whole entry, looked up): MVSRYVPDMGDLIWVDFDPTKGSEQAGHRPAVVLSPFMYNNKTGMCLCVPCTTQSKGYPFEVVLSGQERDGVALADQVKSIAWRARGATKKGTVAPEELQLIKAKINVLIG
Anthrax LF inh2: anthrax lethal factor protease inhibition; multiplex microsphere protease cleavage assay, LF; inhibition, % at 10 µM; hit rate 0.12% among 360,000; AID 588501; note: plate controls were buffer without enzyme for full effect and enzyme alone for no effect
BoNT A protease: inhibitors of Botulinum neurotoxin A light chain protease | multiplex microsphere protease substrate cleavage, flow cytometry | inhibition, % at 10 µM | hit rate 0.17% among 360,000; note: plate controls were buffer without enzyme for full effect and enzyme alone for no effect
* = called active by the depositor; ? = inconclusive; . = no result shown. Cut-off read from the data, not from the text of the source, unless noted: active = inhibition above about 30%; inconclusive = no clear call, values can overlap the other calls; inactive = below that.

SMILES | Autofluor counter | BoNT F protease | MazF activator | Anthrax LF inh2 | BoNT A protease
CN(Cc1ccc(OC(F)F)cc1)C(=O)c1ccc2c(=O)n3c(nc2c1)CCC3 | 5990 | 8 | -11 | 1 | 0
COc1cc(NC(=O)COC(=O)CNC(=O)C23CC4CC(CC(C4)C2)C3)cc(OC)c1 | 3288 | -9 | 4 | -4 | -1
Cc1ccc(Oc2ncnc(N)c2[N+](=O)[O-])cc1 | 3570 | -3 | -13 | -1 | 1
COc1ccc(NC(=O)c2cccc(OC(F)F)c2)cc1Cl | 23117* | -4 | 10 | -6 | ?
C=CCNc1ncnc2c1cnn2-c1ccc(OC)cc1 | 16362* | 0 | -15 | -4 | 0
CC(C)N1C(=O)S/C(=C/c2ccc3c(c2)n(C)c(=O)n3C)C1=O | 6256 | -8 | 24 | -2 | -1
CCOC(=O)c1[nH]c(C)c(C(=O)NCCCOC(C)C)c1C | 21373* | -5 | -2 | -1 | -4
Cc1ccc(-n2c(O)c(/C=C3/C(c4ccccc4)=Nc4ccccc43)c(=O)[nH]c2=O)cc1 | 2108 | -9 | -28 | 1 | 0
CCOc1ccc(NC(=O)CSc2nnc(C3CC3)n2C)cc1 | 4603 | 4 | -4 | 6 | 0
C/C(=N\NC(=O)c1cccc(S(=O)(=O)N2CCOCC2)c1)c1ccc(O)cc1 | 8728 | 3 | 7 | -4 | 0
COc1ccc(N(CC(=O)NCC2CCCO2)C(=O)CCC(=O)Nc2cc(C)on2)cc1OC (centres undefined) | 4014 | -22 | 0 | -2 | -6
N#Cc1cccc(N2[C@@H](Cc3cc4ccccc4n3Cc3ccccc3)COC[C@H]2Cc2ccc3ccccc3c2)c1 | 3576 | 3 | -4 | 1 | 0
Cc1cn(C(=O)c2ccccc2)c(=S)n1-c1ccc(Cl)cc1 | 17230* | -2 | 3 | -3 | -2
Cc1nnc(C)n1/N=C/c1ccc(C(=O)O)cc1 | 22576* | 1 | 4 | 3 | 0
CN1CCc2nc(SCC(=O)Nc3ccc(Cl)cc3)c(C#N)cc2C1 | 1979 | -38 | 0 | -4 | 3
CCOC(=O)CSc1nc2c(c(=O)[nH]c(=O)n2C)n1CCCc1ccccc1 | 22767* | -3 | -7 | -2 | -2
CC(C)(C)c1csc(NC(=O)CSc2nc3ccccc3c(=O)[nH]2)n1 | 19081* | 4 | -4 | -1 | ?
O=C(O)c1ccccc1C(=O)N1CCN(Cc2ccc3c(c2)OCO3)CC1 | 3918 | -18 | 4 | 15 | -3
O=C1C(=C2CCCCC2)SC(=S)N1Cc1ccco1 | 23926* | -2 | -17 | -4 | ?
Cc1onc(-c2ccccc2)c1C(=O)OCC(=O)NC(=O)c1ccccc1 | 5476 | -6 | 2 | -4 | 0
COc1cc2cc(C(c3nnnn3C3CCCC3)N3CCc4ccccc43)c(=O)[nH]c2cc1OC (centres undefined) | 19430* | 5 | 3 | 0 | 6
Cc1ccc(F)cc1NC(=O)C1C2CCC(O2)C1C(=O)O (centres undefined) | 4507 | -26 | 2 | -8 | -2
CCC1CCCCN1C(=O)COC(=O)COc1ccc(Br)cc1 (centres undefined) | . | . | -6 | . | .
CCN(CC)c1ccc(S(=O)(=O)N2CCOCC2)cc1NC(=O)CSc1nnc(N)s1 | ? | -4 | -11 | 0 | 1
COC(=O)CN1C(=S)N(c2ccc(OC)cc2)C(=O)/C1=C/c1cccs1 | 2071 | -2 | -4 | 1 | 1
SMILES | Autofluor counter | BoNT F protease | MazF activator | Anthrax LF inh2 | BoNT A protease
Nc1ccc(N2CCCCC2)c2nonc12 | 3405 | -22 | 5 | 9 | 33*
Cc1cc2oc(C(=O)NCc3ccccc3)cc(=O)c2cc1C | 3213 | -12 | -11 | -1 | -1
O=C(Nc1ccccc1C(=O)NCCCN1CCOCC1)c1ccc(F)cc1 | 5804 | -1 | -11 | -4 | -1
COC(=O)c1sc(=S)n(-c2cc(F)ccc2F)c1N | 19767* | -2 | -4 | 0 | -1
CN(C)CC(C)(C)CN=Cc1c(O)[nH]c2ccccc12 | 4861 | -4 | 9 | -5 | 0
CCOc1ccc(S(=O)(=O)n2cc(F)c(=O)[nH]c2=O)cc1 | 5210 | -2 | 0 | -8 | -1
O=C(N1CCOCC1)N1CCCC(c2nc(-c3cccs3)no2)C1 (centres undefined) | 20689* | 0 | -1 | 1 | 0
